# Several values for one entry are separate records, joined by “and”; a condition that tells them apart may be missing. Identical values can stand only once. Results filed as inconclusive are left out. For some assays here: Results with a measured potency or affinity are listed apart. Activity calls are given as the source filed them.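 The calls were made as follows, unless noted: active = at least 20% inhibition of 6-phosphogluconate dehydrogenase activity; inactive = the rest.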
# Experiments:
# [1] = target: 6-phosphogluconate dehydrogenase, decarboxylating (Homo sapiens) (UniProt P52209); assay: inhibition of human phosphogluconate dehydrogenase – biochemical, recombinant enzyme, NADPH absorbance, primary screen (AID 1159550); settings: recombinant 6PGD, NADPH absorbance 341 nm; at 10 µM; stronger effect = higher value
# 6-phosphogluconate dehydrogenase, decarboxylating (Homo sapiens), sequence (P52209 whole entry, looked up): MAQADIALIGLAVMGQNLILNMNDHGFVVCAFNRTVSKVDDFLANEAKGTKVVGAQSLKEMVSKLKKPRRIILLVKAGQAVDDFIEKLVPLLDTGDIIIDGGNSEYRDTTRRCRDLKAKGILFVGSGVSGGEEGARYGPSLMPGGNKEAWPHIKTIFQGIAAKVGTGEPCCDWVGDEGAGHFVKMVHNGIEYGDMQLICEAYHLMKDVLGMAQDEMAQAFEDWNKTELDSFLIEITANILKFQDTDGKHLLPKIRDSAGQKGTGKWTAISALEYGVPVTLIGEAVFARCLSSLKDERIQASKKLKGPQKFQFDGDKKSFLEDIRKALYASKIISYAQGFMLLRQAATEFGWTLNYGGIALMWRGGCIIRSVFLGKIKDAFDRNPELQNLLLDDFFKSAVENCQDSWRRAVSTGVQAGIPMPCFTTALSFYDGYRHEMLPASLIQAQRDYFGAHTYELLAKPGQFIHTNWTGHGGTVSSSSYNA
# [2] = P. berghei load reduction in hepatocytes – cell-based, HepG2, luciferase luminescence, HepG2 viability, primary screen (AID 624349; in the data active = parasite load remaining mostly below about 12%, no sharp cut-off; inactive = mostly above about 10%;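 also: 100% = mean of DMSO negative control wells on the same plate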); settings: P. berghei liver stage in HepG2, luciferase luminescence, concentration not given here; parasite load remaining: stronger effect = lower value; viability: measured here: HepG2 viability without parasites
# [3] = viability loss with induced miR-34 in A549 – imaging, A549 dox-inducible miR-34, nuclei and caspase counts, primary screen (AID 1347080;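 active = compounds whose cell count with miR-34 switched on is under 0.7 times the count with it off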); settings: A549 miR-34 inducible, Hoechst nuclei count, 48 h
# [4] = galactose survival enhancers in mitochondrial complex I cybrids – cell-based, galactose medium, ATP luminescence, primary screen (AID 1645843;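 active = z-score of at least 1.8 in each of two replicates, scored against plate mean and spread of sample wells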;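 also: positive z means more ATP and so rescue of galactose-driven cybrid death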); settings: complex I mutant cybrid cells, 72 h, stronger effect = higher value
# [5] = EMT-state selective cytotoxicity in co-culture – imaging, PC-3E GFP, TEM4-18 mCherry, primary screen (AID 1345086;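 active = compounds killing one labelled cell type while sparing the other, by normalised counts and ratio limits, not self-fluorescent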;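 as to all read-outs here: cells exposed to compound for 72 h before imaging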;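 as to red/green cell ratio (normalised): normalised mesenchymal count divided by normalised epithelial count so high means epithelial killing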); settings: PC-3E GFP / TEM4-18 mCherry co-culture, imaging cell counts, at 1 µM; for red/green cell ratio (normalised): actives lie on both sides
# [6] = target: ATP-dependent translocase ABCB1 (Homo sapiens) (UniProt P08183); assay: P-glycoprotein substrate transport blockade – cell-based (AID 377; in the data active = fluorescence slope change above about 50%); settings: MDR1-expressing cells, fluorescent substrate accumulation slope; stronger effect = higher value; concentration not given here
# ATP-dependent translocase ABCB1 (Homo sapiens), sequence (P08183 whole entry, looked up): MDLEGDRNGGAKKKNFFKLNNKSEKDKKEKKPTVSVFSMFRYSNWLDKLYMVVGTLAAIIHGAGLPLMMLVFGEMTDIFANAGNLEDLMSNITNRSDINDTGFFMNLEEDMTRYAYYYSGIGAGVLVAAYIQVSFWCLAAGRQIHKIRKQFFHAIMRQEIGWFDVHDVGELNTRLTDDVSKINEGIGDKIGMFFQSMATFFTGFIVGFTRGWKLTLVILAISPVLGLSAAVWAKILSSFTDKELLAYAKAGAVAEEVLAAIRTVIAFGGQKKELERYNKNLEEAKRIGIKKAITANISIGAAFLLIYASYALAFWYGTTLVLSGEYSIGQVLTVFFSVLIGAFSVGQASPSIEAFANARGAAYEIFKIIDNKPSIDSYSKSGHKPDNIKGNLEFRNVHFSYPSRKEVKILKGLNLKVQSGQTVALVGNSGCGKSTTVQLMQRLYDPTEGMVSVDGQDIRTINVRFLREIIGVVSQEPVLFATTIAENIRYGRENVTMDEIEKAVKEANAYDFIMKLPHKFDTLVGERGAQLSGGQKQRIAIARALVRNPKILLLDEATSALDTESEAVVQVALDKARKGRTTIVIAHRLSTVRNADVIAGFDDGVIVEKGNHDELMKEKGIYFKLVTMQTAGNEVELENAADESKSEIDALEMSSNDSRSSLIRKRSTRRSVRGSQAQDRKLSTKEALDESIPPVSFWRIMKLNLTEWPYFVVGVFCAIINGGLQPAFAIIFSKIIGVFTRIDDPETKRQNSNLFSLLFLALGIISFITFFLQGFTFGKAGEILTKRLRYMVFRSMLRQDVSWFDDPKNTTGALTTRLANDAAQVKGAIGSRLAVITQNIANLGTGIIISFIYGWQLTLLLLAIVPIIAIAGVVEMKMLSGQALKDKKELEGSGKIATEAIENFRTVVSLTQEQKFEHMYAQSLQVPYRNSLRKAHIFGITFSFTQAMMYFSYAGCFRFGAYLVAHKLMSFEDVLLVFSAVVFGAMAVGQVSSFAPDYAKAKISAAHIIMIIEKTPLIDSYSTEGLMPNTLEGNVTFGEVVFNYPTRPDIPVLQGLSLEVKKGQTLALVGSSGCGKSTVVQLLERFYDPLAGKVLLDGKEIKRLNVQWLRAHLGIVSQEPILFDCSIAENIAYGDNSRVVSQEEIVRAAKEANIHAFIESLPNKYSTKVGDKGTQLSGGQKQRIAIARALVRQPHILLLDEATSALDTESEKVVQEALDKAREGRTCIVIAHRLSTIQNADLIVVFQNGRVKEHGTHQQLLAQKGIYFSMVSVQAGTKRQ
# [7] = blockers of polyQ-driven CASP3 activation – cell-based (AID 1583); settings: polyglutamine-induced caspase-3 activation, cell assay; stronger effect = higher value;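 tested at 10 µM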
# [8] = yeast 75Q aggregation reduction – 75Q-TubU reporter (AID 1593); settings: Yeast 75Q polyglutamine aggregation reporter
# [9] = restoration of touch response, mutant HTT neurons – whole organism, C. elegans mechanosensory neurons, N-terminal huntingtin (AID 1599); settings: C. elegans polyQ-huntingtin mechanosensory neurons, stronger effect = higher value
# [10] = blockers of cytochrome c efflux from mitochondria – biochemical, purified mitochondria (AID 1603); settings: stronger effect = lower value;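 also: mouse liver mitochondria challenged with calcium chloride; signal normalized to the plate average as 100%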
# [11] = polyglutamine aggregate formation blockers (AID 1604); settings: polyglutamine-induced protein aggregation inhibition assay; stronger effect = higher value; tested at 2.5 µM
# [12] = glutamate transport activators, MN-1 cells, MN-1 cell line (AID 1612); settings: MN-1 motor neuron cells, stronger effect = higher value;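 also: tested at 1 µM final; 0% = mean of DMSO vehicle wells on each plate; positive means more glutamate uptake than control and negative means less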
# [13] = GFP-Q80 aggregate reduction, neuronal-like cells, cell-based, NGF-treated PC12, GFPQ80 (AID 1614); settings: PC12 NGF-treated GFP-polyQ80 inclusion reduction;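 also: lower means fewer inclusions and 0 means no inclusions at all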
# [14] = 75Q-TubH aggregate inhibition, S. cerevisiae, yeast (AID 1616); settings: S. cerevisiae 75Q-TubH polyglutamine aggregation suppression; stronger effect = higher value
# [15] = tested on: Aerobactin synthetase IucA (Klebsiella pneumoniae hvKP1); assay: IucA enzyme inhibition, primary screen, biochemical, Spectrum library (AID 1346200; call rule not given here;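 also: 100% = wells without compound and 0% = wells lacking enzyme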); settings: malachite green pyrophosphate, A620, at 8 µM, stronger effect = lower value
# [16] = target: NAD(+) hydrolase SARM1 (Homo sapiens) (UniProt Q6SZW1); assay: blocking NAD cleavage by SARM1 SAM-TIR – cell lysate, NAD-Glo luminescence (AID 1508614;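 active = compound whose remaining NAD level is above about 45 nM, limit read from the data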;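 also: higher remaining NAD means stronger inhibition of SARM1 NADase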); settings: SAM-TIR HEK293T lysate NADase, at 1 µM, stronger effect = higher value
# NAD(+) hydrolase SARM1 (Homo sapiens), sequence (Q6SZW1 whole entry, looked up, the tested form may be a part): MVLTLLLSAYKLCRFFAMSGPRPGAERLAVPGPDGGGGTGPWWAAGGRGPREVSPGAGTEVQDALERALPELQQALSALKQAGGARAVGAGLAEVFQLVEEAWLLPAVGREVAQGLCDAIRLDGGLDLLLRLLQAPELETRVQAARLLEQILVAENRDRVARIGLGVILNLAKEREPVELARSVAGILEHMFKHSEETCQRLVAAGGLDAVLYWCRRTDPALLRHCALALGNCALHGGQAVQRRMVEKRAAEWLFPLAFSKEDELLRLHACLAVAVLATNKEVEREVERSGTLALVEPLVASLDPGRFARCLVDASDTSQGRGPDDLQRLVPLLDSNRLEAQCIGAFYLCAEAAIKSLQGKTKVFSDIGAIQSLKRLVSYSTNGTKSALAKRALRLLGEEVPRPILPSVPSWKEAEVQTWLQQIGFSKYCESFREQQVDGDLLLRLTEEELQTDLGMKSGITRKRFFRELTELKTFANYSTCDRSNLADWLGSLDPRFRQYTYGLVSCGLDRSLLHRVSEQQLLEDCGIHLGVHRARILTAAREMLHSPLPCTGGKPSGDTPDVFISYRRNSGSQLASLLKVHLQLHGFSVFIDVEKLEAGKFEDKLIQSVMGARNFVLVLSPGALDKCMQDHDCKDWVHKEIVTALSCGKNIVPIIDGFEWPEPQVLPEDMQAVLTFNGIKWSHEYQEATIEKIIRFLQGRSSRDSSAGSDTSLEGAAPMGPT
# [17] = target: Mitogen-activated protein kinase 7 (Homo sapiens) (UniProt Q13164); assay: Gal4-ERK5 driven luciferase induction – cell-based, HTS, primary screen (AID 1508626;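 active = luciferase signal above three times the same-plate solvent-only control wells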;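 also: luciferase driven by Gal4-ERK5 fusion binding five Gal4 sites before minimal TATA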); settings: HeLa Gal4-ERK5 transactivation, 18 h, at 5 µM, stronger effect = higher value
# Mitogen-activated protein kinase 7 (Homo sapiens), sequence (Q13164 whole entry, looked up, the tested form may be a part): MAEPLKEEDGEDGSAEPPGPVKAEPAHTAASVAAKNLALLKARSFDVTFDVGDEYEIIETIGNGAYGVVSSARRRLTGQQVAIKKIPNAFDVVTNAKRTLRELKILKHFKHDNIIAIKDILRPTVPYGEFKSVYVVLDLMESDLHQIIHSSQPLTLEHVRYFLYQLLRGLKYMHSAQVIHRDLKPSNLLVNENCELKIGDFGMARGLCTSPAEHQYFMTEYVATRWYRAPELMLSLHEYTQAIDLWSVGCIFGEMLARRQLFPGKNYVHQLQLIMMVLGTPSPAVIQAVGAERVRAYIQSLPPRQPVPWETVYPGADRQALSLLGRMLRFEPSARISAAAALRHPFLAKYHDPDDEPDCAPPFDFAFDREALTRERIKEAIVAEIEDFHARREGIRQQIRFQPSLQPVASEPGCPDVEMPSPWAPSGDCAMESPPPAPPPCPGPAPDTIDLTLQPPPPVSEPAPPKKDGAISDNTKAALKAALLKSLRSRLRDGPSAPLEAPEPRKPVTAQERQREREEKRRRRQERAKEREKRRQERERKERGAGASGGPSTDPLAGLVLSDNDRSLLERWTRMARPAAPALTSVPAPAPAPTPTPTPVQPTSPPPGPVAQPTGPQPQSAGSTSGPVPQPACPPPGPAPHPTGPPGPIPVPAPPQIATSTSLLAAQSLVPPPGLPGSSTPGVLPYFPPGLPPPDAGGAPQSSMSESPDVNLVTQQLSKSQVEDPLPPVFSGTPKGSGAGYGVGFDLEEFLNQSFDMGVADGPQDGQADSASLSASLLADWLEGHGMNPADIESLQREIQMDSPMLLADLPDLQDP
# [18] = compounds altering viability of human ES cells (AID 493140; call rule not given here;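 also: cells exposed to compounds for four days before counting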); settings: human embryonic stem cell survival screen; stronger effect = higher value
# [19] = tested on: Aerobactin synthetase IucA (Klebsiella pneumoniae, hypervirulent); assay: biochemical IucA inhibition screen of LOPAC library by absorbance (AID 1346212; call rule not given here;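 also: 100% = no compound wells and 0% = no enzyme wells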); settings: IucA enzyme assay, absorbance (OD) readout; stronger effect = lower value; concentration not given here
# [20] = MELAS cybrid and Rieske KO viability enhancers – cell-based, MELAS cybrids, Rieske KO mouse fibroblasts, CellTiter-Glo, primary screen (AID 1508586;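 active = mean z-score across replicates of 1.96 or higher in either the MELAS or the Rieske mutant cell line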;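 also: z relative to plate mean and SD of compound and empty wells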); settings: low glucose
# [21] = measured here: relative caspase fold change +Dox/-Dox
# [22] = measured here: total cells with miR-34 induction, stronger effect = lower value
# [23] = measured here: total cells without miR-34 induction
# [24] = measured here: epithelial PC-3E GFP cell survival
# [25] = measured here: mesenchymal TEM4-18 mCherry cell survival
# [26] = MELAS cybrid survival, CellTiter-Glo 48 h, stronger effect = higher value
# [27] = Rieske KO mouse fibroblast survival, CellTiter-Glo 72 h
smiles,measurement,setting,value
C[C@]12CCC3C(CC[C@H]4C[C@@H](Cl)CC[C@]34C)C1CCC2=O (some centres not stated),inhibition,[1],-16.8% (inactive)
c1ccc2c3c([nH]c2c1)CNCC3,parasite load remaining,[2],59.9% (inactive)
same,viability,[2],85.2%
same,inhibition,[1],-0.853% (inactive)
same,fold change,[3]; stronger effect = lower value,0.984 (inactive)
same,fold change,[3]; [21],1.28
same,cell count,[3]; [22],7470
same,cell count,[3]; [23],7600
same,z-score,[4],-0.425 (inactive)
C=C1C([C@]2(C)C(CC(=O)OC)[C@@](C)(COC(C)=O)OC(=O)C[C@@H]2OC(C)=O)[C@@H](OC=O)[C@H](OC(=O)C(OC(C)=O)C(C)CC)[C@@]2(C)[C@H](c3ccoc3)CC(=O)C12O (some centres not stated),inhibition,[1],-6.98% (inactive)
O=C(O)COc1ccc(Cl)cc1Cl,inhibition,[1],-20.1% (inactive)
same,red/green cell ratio (normalised),[5],1.22 (inactive)
same,normalised cell number,[5]; [24],0.89
same,normalised cell number,[5]; [25],1.08
C#CCOS(=O)OC1CCCCC1Oc1ccc(C(C)(C)C)cc1 (configuration not stated),inhibition,[1],-21.1% (inactive)
CN[C@H]1C[C@@H](N)[C@H](O)[C@@H](O[C@@H]2O[C@H](CO)[C@H](O)[C@@H]3OC4(O[C@H]23)O[C@H]([C@@H](N)CO)[C@H](O)[C@@H](O)[C@H]4O)[C@@H]1O (some centres not stated),inhibition,[1],14.7% (inactive)
C=C[C@H]1CN2CC[C@H]1C[C@H]2[C@H](O)c1ccnc2ccccc12,fluorescence slope change,[6],71.3% (active)
same,inhibition,[7],21%
same,score,[8],1.18
same,rescue above control,[9],0.34
same,cytochrome c release ratio,[10],0.75
same,inhibition of aggregation,[11],48.7%
same,glutamate uptake change,[12],-2.27%
same,inclusion score,[13],2
same,aggregation suppression score,[14],1.28
same,parasite load remaining,[2],56.2% (inactive) and 85.6% (inactive) and 31.1% (inactive)
same,viability,[2],103% and 68.9% and 98.9%
same,inhibition,[1],5.53% (inactive)
same,red/green cell ratio (normalised),[5],1.04 (inactive)
same,normalised cell number,[5]; [24],1.08
same,normalised cell number,[5]; [25],1.12
same,activity remaining,[15],97.1% (inactive)
same,fold change,[3]; stronger effect = lower value,0.86 (inactive) and 0.872 (inactive)
same,fold change,[3]; [21],1.26 and 3.36
same,cell count,[3]; [22],9250 and 11500
same,cell count,[3]; [23],10800 and 13200
same,remaining NAD,[16],10 nM (inactive)
same,luciferase signal,[17],48 AU (inactive)
C=C[C@H]1CN2CC[C@H]1C[C@@H]2[C@@H](O)c1ccnc2ccccc12,parasite load remaining,[2],63% (inactive)
same,viability,[2],116%
same,inhibition,[1],-5.19% (inactive)
same,fold change,"[3]; stronger effect = lower value, cell number ratio, induced over uninduced",0.868 (inactive)
same,fold change,[3]; [21],1.48
same,cell count,[3]; [22],8930
same,cell count,[3]; [23],10300
same,remaining NAD,[16],10 nM (inactive)
same,luciferase signal,[17],40 AU (inactive)
C=CCN1CC[C@]23c4c5ccc(O)c4O[C@H]2C(=O)CC[C@@]3(O)[C@H]1C5,fluorescence slope change,[6],64.1% (active)
same,survival,[18],31.3 (inactive)
same,inhibition,[1],-2.77% (inactive)
same,remaining activity,[19],107% (inactive)
same,z-score,[20]; [26],0.056 (inactive) and 0.0574 (inactive)
same,z-score,[20]; [27],-0.112 and -0.417
same,remaining NAD,[16],10 nM (inactive)
same,luciferase signal,[17],32 AU (inactive)
same,z-score,[4],0.98 (inactive) and -0.48 (inactive) and 0.575 (inactive)
CC(=O)OC1CC(OC2C(O)CC(OC3C(O)CC(OC4CCC5(C)C(CCC6C5CC(O)C5(C)C(C7=CC(=O)OC7)CCC65O)C4)OC3C)OC2C)OC(C)C1OC1OC(CO)C(O)C(O)C1O (configuration not stated),inhibition,[1],7.01% (inactive)
C[C@]12CC[C@@H](OS(=O)(=O)O)C[C@@H]1CC[C@@H]1[C@@H]2CC[C@]2(C)C(=O)CC[C@@H]12,inhibition,[1],5.35% (inactive)
CC[C@@]1(O)C(=O)OCc2c1cc1n(c2=O)Cc2cc3ccccc3nc2-1,fluorescence slope change,[6],24.5% (inactive)
same,inhibition,[7],-22.8%
same,score,[8],1.92
same,rescue above control,[9],0
same,cytochrome c release ratio,[10],0.94
same,inhibition of aggregation,[11],-7.84%
same,glutamate uptake change,[12],-25.7%
same,aggregation suppression score,[14],1.49
same,survival,[18],0.833 (inactive)
same,inhibition,[1],3.3% (inactive)
same,red/green cell ratio (normalised),[5],1.07 (inactive)
same,normalised cell number,[5]; [24],0.28
same,normalised cell number,[5]; [25],0.3
same,activity remaining,[15],107% (inactive)
same,remaining activity,[19],90% (inactive)
same,z-score,[20]; [26],-0.725 (inactive) and -0.263 (inactive) and -1.18 (inactive)
same,z-score,[20]; [27],0.467 and -0.232 and -0.237
same,luciferase signal,[17],28 AU (inactive)
same,z-score,[4],-0.96 (inactive) and -0.91 (inactive) and -2.17 (inactive)
